Measurements reported in PubChem BioAssay (NCATS).
Where “and” joins values, the source holds several entries; their conditions need not be identical. Equal entries are not always repeated. Records with an inconclusive call do not appear. Where a structure was tested more than once in an assay, its records may differ in their call. Calls of active or inactive are those of the source. Unless noted, calls follow the shape of the dose curve; as a rule, active = well fitted curve in the direction sought with a large enough effect; inconclusive = small, poorly fitted or top-dose-only effect, or another doubt; inactive = no such curve, though single readings can be large; an effect the other way counts as inactive or inconclusive.

What was measured:
[1] = qHTS profiling of the MIPE4 collection as inhibitors of Plasmodium falciparum (HB3) proliferation (AID 743347; call rule not given here;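 also: plate controls were DMSO vehicle wells for no effect and artemisinin wells for full effect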); conditions: P. falciparum HB3 in erythrocytes, SYBR Green DNA, 72 h
Summary of the method: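 Parasite DNA was quantified by SYBR Green I fluorescence (ex 485, em 535 nm) after overnight lysis in saponin/Triton buffer at room temperature. Cultures at 0.3% parasitemia and 2.5% hematocrit were first exposed to compound for 72 h at 37 C; signals were normalised to artemisinin (0.29 uM) and vehicle wells.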

[2] = High-throughput drug toxicity screening in the BPDCN cell line Gen2.2 (AID 1224824; call rule not given here;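 also: cells exposed to compounds for 48 h before reading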); conditions: Gen2.2 BPDCN cells; at 45.8 µM (top of the series) unless noted
Summary of the method: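 Gen2.2 cells, 500 per well in phenol red-free RPMI with 10% FBS, exposed to compounds 48 h at 37 C, 5% CO2; viability by CellTiter-Glo luminescence. Percent activity scaled to DMSO (100%) and 9.2 uM bortezomib final (0%).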

[3] = High-throughput drug toxicity screening in the BPDCN cell line Cal-1 (AID 1224825; call rule not given here); conditions: Cal-1 BPDCN cell viability, qHTS; at 45.8 µM (top of the series) unless noted
Summary of the method: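 CellTiter-Glo luminescence after 48 h compound exposure; percent activity scaled with DMSO as 100% and bortezomib (9.2 uM final) as 0%. Cal-1 cells seeded at 500/well in RPMI, 10% FBS, no phenol red.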

[4] = qHTS assay for measurement of the activity of small molecule inhibitors on Zika virus induced Caspase-3 activity in human iPSC derived neural progenitor cells (hNPCs) (AID 1224857); also: nearly all actives have a fitted effect of over 65% in size; also: potency is read from the fitted curve at half-maximal effect
Summary of the method: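 Quantitative HTS format: human iPSC neural progenitors, 1 h compound pretreatment, ZIKV 2 FFU/cell for 6 h at 37 C. Percent inhibition derived from luminescent caspase-3/7 signal between uninfected and infected controls.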

[5] = qHTS assay for measurement of the activity of small molecule inhibitors on Zika virus induced Caspase-3 activity in human astrocytoma cells (AID 1224859); also: potency is read from the fitted curve at half-maximal effect
Summary of the method: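 Readout is luminescence from Caspase-Glo 3/7 added after a 6 h ZIKV infection (2 FFU/cell) of compound-pretreated (1 h) SNB-19 cells; data expressed as % inhibition versus uninfected and infected wells.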

[6] = qHTS Screen of the MIPE 4.0 Collection Against Ewings Sarcoma (TC71) (AID 1259253); also: nearly all actives have a fitted effect of over 40% in size; also: potency is read from the fitted curve at half-maximal effect
Summary of the method: (§1)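 Viability screen: 48 h incubation at 37C, 95% humidity, 5% CO2 with serially titrated compound, followed by CellTiter-Glo readout.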

[7] = qHTS Screen of the MIPE 4.0 Collection Against Ewings Sarcoma (EW8) (AID 1259255); also: nearly all actives have a fitted effect of over 35% in size; also: potency is read from the fitted curve at half-maximal effect;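 as to viability: 100% = DMSO-treated cells and 0% = medium-only wells without cells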
Summary of the method: as §1

[8] = qHTS Screen of the MIPE 4.0 Collection Against Ewings Sarcoma (TC32) (AID 1259256); also: nearly all actives have a fitted effect of over 45% in size; also: potency is read from the fitted curve at half-maximal effect
Summary of the method: as §1

[9] = qHTS Screen of the MIPE 4.0 Collection Against Ewings Sarcoma (RDES) (AID 1259252); also: nearly all actives have a fitted effect of over 35% in size; also: potency is read from the fitted curve at half-maximal effect
Summary of the method: as §1

[10] = qHTS assay to identify small molecule inhibitors of chordoma cells - UCH-1 (AID 1259355); also: % is scaled to controls: 0 for no effect and ±100 for the full control effect; nearly all actives have a fitted effect of over 55% in size
Summary of the method: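 Screening used approved and investigational drugs in 15-point titration against 800 seeded cells per well. A fixed combination of auranofin with camptothecin, doxorubicin, rubitecan and topotecan followed compound addition, and growth was scored by CellTiter-Glo after 48hr.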

[11] = at 28.5 µM (top of the series) unless noted

| SMILES | growth, % of control [1, 11] | cell viability, % of control (lower = more cytotoxic) [2] | viability (% of control) [3] | Potency [4] | Potency [5] | Potency [6] | Potency [7] | Potency [8] | Potency [9] | growth, % of control ([1]; at 9.64 µM (top of the series)) | growth, % of control ([1]; at 28.5 µM (top of the series)) | Potency [10] |
| --- | --- | --- | --- | --- | --- | --- | --- | --- | --- | --- | --- | --- |
| C[C@H](Cc1ccc(O)c(O)c1)[C@@H](C)Cc1ccc(O)c(O)c1 | 20.7% | 7.79% | 5.77% | inactive and 26.4 µM (active) | inactive | 13.2 µM (active) | 16.6 µM (active) | 13.2 µM (active) |  |  |  |  |
| CN(C)CCCC1(c2ccc(F)cc2)OCc2cc(C#N)ccc21 (stereo not drawn) | 93% | 120% | 99.6% | inactive | inactive | 14.8 µM (active) | inactive | 16.6 µM (active) |  |  |  |  |
| CN(C)c1ccc2nc3ccc(=[N+](C)C)cc-3sc2c1 | 43.4% and 10.1% | 10.9% | 8.34% | inactive | inactive |  | 4.69 µM (active) | 9.35 µM (active) | 2.35 µM (active) |  |  |  |
| CCCCN(CCCC)CCC(O)c1cc2c(Cl)cc(Cl)cc2c2cc(C(F)(F)F)ccc12 (stereo not drawn) |  | 34.8% | 64.8% | inactive | inactive |  | inactive |  | inactive | 5.69% | 7.8% |  |
| COC(=O)N[C@H](C(=O)N[C@@H](Cc1ccccc1)[C@@H](O)CN(Cc1ccc(-c2ccccn2)cc1)NC(=O)[C@@H](NC(=O)OC)C(C)(C)C)C(C)(C)C | 9.81% | 159% | 107% | inactive | inactive |  | inactive | inactive | inactive |  |  |  |
| CC(C)c1nc(CN(C)C(=O)N[C@H](C(=O)N[C@@H](Cc2ccccc2)C[C@H](O)[C@H](Cc2ccccc2)NC(=O)OCc2cncs2)C(C)C)cs1 | 15.5% | 28.1% | 94.9% | inactive | inactive |  | 16.6 µM (active) | 14.8 µM (active) | inactive |  |  |  |
| O=c1c(O)c(-c2cc(O)c(O)c(O)c2)oc2cc(O)cc(O)c12 | 106% | 54.4% | 111% | inactive | inactive |  |  | inactive | 16.6 µM (active) |  |  |  |
| CCCCCCCCCCCCCCCCCCCCCCO | 105% | 148% | 105% | inactive | inactive |  | inactive | inactive | inactive |  |  |  |
| CC(=O)O[C@H]1C(=O)[C@@]2(C)C([C@H](OC(=O)c3ccccc3)[C@]3(O)C[C@H](OC(=O)[C@H](O)[C@@H](NC(=O)c4ccccc4)c4ccccc4)C(C)=C1C3(C)C)[C@]1(OC(C)=O)CO[C@@H]1C[C@@H]2O (stereo partly drawn) | 4.22% | 17% | 12.8% | inactive | inactive |  | inactive | inactive | inactive |  |  |  |
| NC(=NCc1ccccc1)NC(=O)c1nc(Cl)c(N)nc1N | 98.4% | 130% | 133% | inactive | inactive |  |  |  | 16.6 µM (active) |  |  |  |
| O=C(OC1C[C@H]2CC[C@@H](C1)[N+]21CCCC1)C(O)(c1ccccc1)c1ccccc1 (stereo partly drawn) | 17.4% | 120% | 99.2% | inactive | inactive |  | inactive | inactive | inactive |  |  |  |
| O=c1cc(N2CCOCC2)oc2c(-c3ccccc3)cccc12 | 36.7% | 13.3% | 36.2% | inactive | inactive |  | 18.7 µM (active) |  | 13.2 µM (active) |  |  |  |
| Cc1cccc(-c2[nH]ncc2-c2ccc3ncccc3n2)n1 | 52.8% | 759% | 106% | inactive | inactive | inactive | inactive | inactive |  |  |  |  |
| N=C(N=C(N)N)N1CCOCC1 | 101% | 139% | 127% | inactive | inactive |  |  |  |  |  |  | inactive |
| CC(=O)Nc1ccc(O)cc1 |  | 105% | 33.3% | inactive |  | inactive |  |  | inactive |  |  |  |
| CC(S)C(=O)NCC(=O)O (stereo not drawn) | 95.5% | 104% | 100% | inactive | inactive |  | inactive | inactive |  |  |  |  |
| CN1CCC(=C2c3ccccc3CCc3sccc32)CC1 | 8.17% | 93.1% | 69% | inactive | inactive |  |  |  |  |  |  | inactive |
| O=C(NCCO[N+](=O)[O-])c1cccnc1 | 108% | 178% | 117% | inactive | inactive |  | inactive |  |  |  |  |  |
| Cc1cccc(C#Cc2ccccc2)n1 | 42% | 40.7% | 57.2% | inactive and 6.31 µM (active) | inactive and 3.98 µM (active) |  | 18.7 µM (active) |  |  |  |  |  |
| Cc1ncc([N+](=O)[O-])n1CC(C)O (stereo not drawn) | 99.2% | 120% | 98.4% | inactive | inactive |  | inactive |  |  |  |  | inactive |
| CC(C)c1ccc2oc3nc(N)c(C(=O)O)cc3c(=O)c2c1 | 74% | 98.6% | 97.4% | 1.66 µM (active) and inactive | 1.32 µM (active) and inactive |  |  | inactive |  |  |  |  |
| CCOC(=O)C(C)Oc1cccc2c(=O)n(CC(=O)Nc3ccc4c(c3)OCCO4)ccc12 (stereo not drawn) | 96% | 102% | 88% | inactive | inactive |  | 2.64 µM (active) | 3.32 µM (active) |  |  |  |  |
| Cc1nc2n(c(=O)c1CCN1CCC(c3noc4cc(F)ccc34)CC1)CCCC2 |  | 80.6% | 103% | inactive | inactive |  | inactive | inactive |  |  |  | inactive |
| CCc1nc(N)nc(N)c1-c1ccc(Cl)cc1 | 18.1% | 136% | 37.1% | inactive | inactive | 1.32 µM (active) |  | 2.64 µM (active) |  |  |  | inactive |
| Nc1cc(C(Cl)=C(Cl)Cl)c(S(N)(=O)=O)cc1S(N)(=O)=O | 98.3% | 360% | 106% | inactive | inactive |  | inactive | inactive |  |  |  |  |
